Avidin fluor: avidin bead compound fluorescence profile | Avidin beads, compound fluorescence 488/530 nm, flow cytometry; stronger effect = higher value | fluorescence (KMESF) at 10 µM | 220,000 compounds, 0.38% hits | AID 1775; in the data active means fluorescence above about 47
RGS16-Gao HTS: regulators of human RGS16-Galphao interaction. binding response (% of control), % at 10 µM. bead-based flow cytometry RGS16-Galphao binding, fluorescence; actives lie on both sides. 220,000 compounds, 0.38% hits. O15492+P09471;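 further: Galphao activated by GDP with aluminum fluoride before binding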
RGS4-Gao reg: human RGS4-Galphao interaction regulation | P09471 | Multiplexed bead flow cytometry, RGS4-Galphao binding; actives lie on both sides | binding response (% of control), % at 10 µM | 220,000 compounds, 0.33% hits | AID 1415; in the data active means binding response below about 49% or above about 150%; inactive means in between;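 further: fluorescent Galphao activated with aluminum fluoride binding bead-coupled RGS4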
GSH fluor: GSH bead compound fluorescence profile; GSH beads flow cytometry, compound fluorescence 488/530 nm; stronger effect = higher value; fluorescence (KMESF) at 10 µM; 190,000 compounds, 0.25% hits; in the data active means fluorescence above about 89;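 further: glutathione beads carrying GST-tagged Bcl family fusion proteins plus one bare bead set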
RGS7-Gao reg: human RGS7-Galphao interaction regulation; P09471; Multiplexed bead flow cytometry, RGS7-Galphao binding; actives lie on both sides; binding response (% of control), % at 10 µM; 220,000 compounds, 0.35% hits; AID 1439; in the data active means binding response below about 49% or above about 150%;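 further: fluorescent Galphao held in activated GDP-AlF4 state binding bead-coupled RGS7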
RGS8-Gao reg: modulates binding of RGS8 to human Galphao; 220,000 compounds, 0.34% hits; P09471; response (percent of control binding), % at 10 µM; multiplexed bead flow cytometry; actives lie on both sides; in the data active means response below about 60% or above about 140%; inactive means in between;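 further: Galphao activated as the GDP aluminium fluoride complex binding bead-coupled RGS8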
RGS-Gao: modulates binding between human RGS4 and Galphao; shares compounds with RGS16-Gao HTS; multiplexed bead flow cytometry, RGS–Galpha-o binding; RGS4–Galpha-o binding response, % at 10 µM; 1,600 compounds, 99% hits; AID 1504;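 further: fluorescently labeled Galpha-o bound to GDP with aluminium fluoride binding biotinylated RGS beads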
Biotin-avidin: biotin-avidin bead binding disruption counter-screen. shares compounds with RGS16-Gao HTS. streptavidin beads, fluorescein-biotin binding, flow cytometry. inhibition, % at 10 µM. 1,700 tested, under 10 active. AID 1783;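 active means inhibition above 50%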;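 further: median green fluorescence of gated singlet beads compared with DMSO control wells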
RGS8-Gao single: RGS8-Galphao interaction regulation, single point confirmation; shares compounds with RGS16-Gao HTS; bead-based flow cytometry RGS8-Galphao binding, fluorescence; actives lie on both sides; binding response (% of control), % at 10 µM; 1,700 compounds, 3% hits; AID 1836; in the data active means binding response below about 72% or above about 130%; inactive means in between;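 further: Galphao activated as GDP AlF4 complex before binding bead RGS8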
RGS7-Gao single: RGS7-Galphao interaction regulation, single point confirmation | bead-based flow cytometry RGS7-Galphao binding; actives lie on both sides | shares compounds with RGS16-Gao HTS | response (percent of control binding), % at 10 µM | 1,700 compounds, 7.8% hits; in the data active means response below about 75% or above about 130%; inactive means in between;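 further: fluorescent Galphao activated with GDP and aluminum fluoride binding bead-coupled RGS7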
RGS16-Gao single: confirmation of regulators of human RGS16-Galphao interaction; shares compounds with RGS16-Gao HTS; bead-based flow cytometry, RGS16-Galphao binding; actives lie on both sides; response (% of control binding), % at 10 µM; 1,700 compounds, 4% hits; AID 1838; in the data active means response below about 74% or above about 130%; inactive means in between;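 further: Galphao activated as the GDP aluminium fluoride complex binding bead-coupled RGS16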
RGS4-Gao single: RGS4-Galphao interaction regulation, single point confirmation; shares compounds with RGS16-Gao HTS; binding response (% of control), % at 10 µM; RGS4-Galphao binding, multiplexed bead flow cytometry; actives lie on both sides; AID 1840; 1,700 compounds, 4% hits; in the data active means binding response below about 74% or above about 130%; inactive means in between
RGS19-Gao single: confirmation of regulators of human RGS19-Galphao interaction. bead-based flow cytometry RGS19-Galphao binding; actives lie on both sides. shares compounds with RGS16-Gao HTS. 1,700 compounds, 5% hits. response (percent of control binding), % at 10 µM. AID 1841; in the data active means response below about 50% or above about 160%; inactive means in between
Target sequence (P09471 whole entry, looked up): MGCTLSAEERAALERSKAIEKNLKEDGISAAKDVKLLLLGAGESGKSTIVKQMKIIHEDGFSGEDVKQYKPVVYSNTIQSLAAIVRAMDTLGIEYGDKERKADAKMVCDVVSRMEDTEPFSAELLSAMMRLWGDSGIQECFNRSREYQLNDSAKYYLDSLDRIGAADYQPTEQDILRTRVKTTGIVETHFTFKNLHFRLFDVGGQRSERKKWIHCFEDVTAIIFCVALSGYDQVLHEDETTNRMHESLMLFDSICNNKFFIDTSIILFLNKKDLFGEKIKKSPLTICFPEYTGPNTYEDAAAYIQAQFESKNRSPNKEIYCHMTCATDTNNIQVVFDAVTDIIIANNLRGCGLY
Target sequence (P49795 whole entry, looked up): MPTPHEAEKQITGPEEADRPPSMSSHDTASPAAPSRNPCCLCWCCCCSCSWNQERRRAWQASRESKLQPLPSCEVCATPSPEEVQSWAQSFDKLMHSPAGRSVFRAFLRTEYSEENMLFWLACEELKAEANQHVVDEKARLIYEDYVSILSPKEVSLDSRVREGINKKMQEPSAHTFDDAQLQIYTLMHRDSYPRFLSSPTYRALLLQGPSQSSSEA
A number is an active result; [ ] = dose if it differs, or a comment. This is a sample that favours compounds with a hit; in the whole collection about 1.2% have one here. Unless noted, how the calls were made is not given here.

`COc1ccc(CNC(=S)NC(C)CCc2ccccc2)cc1` (stereo unspecified) gave Avidin fluor inactive, RGS16-Gao HTS inactive, RGS4-Gao reg inactive, GSH fluor inactive, RGS7-Gao reg inactive and RGS8-Gao reg inactive.
For CC(=O)/C(=N/Nc1ccccc1Cl)Sc1nnc(C(O)c2ccccc2)n1-c1ccccc1 (stereo unspecified) the results were Avidin fluor inactive, RGS16-Gao HTS inactive, RGS4-Gao reg inactive, GSH fluor inactive, RGS7-Gao reg inactive and RGS8-Gao reg inactive.
CCOC(=O)c1c(NC(=O)c2cc(-c3ccc(O)cc3)on2)sc(C(C)=O)c1C was read as Avidin fluor inactive, RGS16-Gao HTS 344.1[activator], RGS4-Gao reg 258.5[activator], GSH fluor inactive, RGS7-Gao reg inactive, RGS8-Gao reg inactive, Biotin-avidin inactive, RGS8-Gao single inactive, RGS7-Gao single 145.2[activator], RGS16-Gao single 195.8[activator], RGS4-Gao single 151.7[activator] and RGS19-Gao single 432.9[activator].
Screening COc1ccc(C2CC(=O)C(C(c3ccc(O)cc3)C3C(=O)CC(c4ccc(OC)cc4)CC3=O)C(=O)C2)cc1 (stereo unspecified) returned Avidin fluor inactive, RGS16-Gao HTS inactive, RGS4-Gao reg inactive, RGS7-Gao reg inconclusive and RGS8-Gao reg inactive.
For CC(NC(=O)Cc1cccc(C(F)(F)F)c1)c1ccc(F)cc1 (stereo unspecified) the results were Avidin fluor inactive, RGS16-Gao HTS inactive, RGS4-Gao reg inactive, GSH fluor inactive, RGS7-Gao reg inconclusive and RGS8-Gao reg inactive.
Screening CCCc1cc(-n2ccnc2)n2c(nc3ccccc32)c1C#N returned Avidin fluor 84, RGS16-Gao HTS 192.0[activator], RGS4-Gao reg 162.5[activator], GSH fluor 150, RGS7-Gao reg 151.3[activator], RGS8-Gao reg inactive, Biotin-avidin inactive, RGS8-Gao single inactive, RGS7-Gao single inactive, RGS16-Gao single inactive, RGS4-Gao single inactive and RGS19-Gao single inactive.
For COc1ccc(C2(CNC(=O)c3cccc([N+](=O)[O-])c3)CCOCC2)cc1 the results were Avidin fluor inactive, RGS16-Gao HTS inactive, RGS4-Gao reg inactive, GSH fluor inactive, RGS7-Gao reg inactive and RGS8-Gao reg inactive.
Screening NC(=NC1CCCCC1)c1ccc(Cl)cc1 returned Avidin fluor inactive, RGS16-Gao HTS inactive, RGS4-Gao reg inactive, GSH fluor inactive, RGS7-Gao reg 195.1[activator], RGS8-Gao reg inactive, RGS-Gao 117.2, Biotin-avidin inactive, RGS8-Gao single inactive, RGS7-Gao single inactive, RGS16-Gao single inactive, RGS4-Gao single inactive and RGS19-Gao single inactive.
For C#CCOCCOCCOCCNc1nc(N2CCN(C(=O)[C@H](CCC(=O)O)n3cc(C(N)CC(C)C)nn3)CC2)nc(N2CCN(C(=O)[C@H](Cc3ccc(O)cc3)n3cc(C(N)[C@H](C)CC)nn3)CC2)n1 (stereo partly specified) the results were Avidin fluor inactive, RGS16-Gao HTS inactive, RGS4-Gao reg inactive, GSH fluor inactive, RGS7-Gao reg inactive and RGS8-Gao reg inactive.

High-throughput results (PubChem BioAssay)
